# Smad3 inh: blocks human Smad3 binding to FoxH1 peptide; AID 630; TR-FRET Smad3/Dy647-FoxH1 peptide binding, europium anti-His; inhibition, % at 25 µM; 88,000 compounds, 0.29% hits; P84022;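 active = compounds that reduce the energy-transfer binding signal between the protein and its labelled peptide by more than half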
# Target sequence (P84022 whole entry, looked up): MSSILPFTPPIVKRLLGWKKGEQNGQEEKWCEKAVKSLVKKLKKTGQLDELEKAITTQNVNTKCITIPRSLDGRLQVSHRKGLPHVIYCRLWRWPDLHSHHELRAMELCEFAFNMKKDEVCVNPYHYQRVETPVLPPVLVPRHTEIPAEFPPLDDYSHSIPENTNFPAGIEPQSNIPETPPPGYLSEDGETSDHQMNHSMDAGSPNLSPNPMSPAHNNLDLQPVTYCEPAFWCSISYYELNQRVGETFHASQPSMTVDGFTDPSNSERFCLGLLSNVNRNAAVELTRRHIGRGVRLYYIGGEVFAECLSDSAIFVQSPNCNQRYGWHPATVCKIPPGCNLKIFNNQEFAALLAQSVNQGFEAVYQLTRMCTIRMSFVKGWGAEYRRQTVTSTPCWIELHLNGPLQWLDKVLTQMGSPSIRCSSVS
# ERa SRC1 inh: ER-alpha (human) coactivator binding inhibition. 86,000 compounds, 1.7% hits. TR-FRET ER-alpha LBD / SRC-1 peptide, estradiol-bound. inhibition, % at 25.6 µM; in the data active = inhibition above about 50%
# ERa coact pot: ER-alpha (human) coactivator binding potentiation; P03372; TR-FRET ERalpha-LBD/SRC-Cy5 coactivator binding, 2 h; 100 = basal binding, no effect; coactivator binding (% of control), % at 25.6 µM; 86,000 compounds, 1.3% hits; in the data active = activity above about 200%;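 note: binding measured in presence of low estradiol as agonist stimulus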
# ERb coact inh: blocks coactivator binding to human estrogen receptor beta; AID 633; 86,000 compounds, 1.3% hits; TR-FRET ER-beta LBD / SRC1-Cy5 peptide binding; receptor agonist-loaded with 1 µM estradiol; Q92731; inhibition, % at 25.6 µM;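 active = compounds whose percent inhibition of the receptor-coactivator binding signal exceeds about 50% in the single-dose screen, limit read from the data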
# MMP-13 inhibitor: MMP13 (human) collagenase inhibition; P45452; MMP-13 fTHP FRET cleavage, Mca fluorescence; inhibition, % at 4 µM; 65,000 compounds, 0.07% hits; AID 570;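 active = inhibition above the mean of compound-free control plate wells plus 3 SD, cut at about 14% in these data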
# MT1-MMP txn act: MT1-MMP promoter transcription activation; HT1080 MT1-MMP promoter luciferase reporter, luminescence, overnight; stronger effect = higher value; activation factor at 10 µM; AID 750; 86,000 compounds, 0.16% hits;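 active = activation factor of at least 2 for MT1-MMP transcription at 10 µM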
# A number is an active result; 0 = inactive; - = no result given; [ ] = dose if it differs, or a comment. Sampled rows, rich in hits. Any-hit rate of the full collection: about 3.5%.
SMILES,Smad3 inh,ERa SRC1 inh,ERa coact pot,ERb coact inh,MMP-13 inhibitor,MT1-MMP txn act
COc1ccc(C)cc1NC(=O)c1cc2c(C)nc3ccccc3c2o1,0,66[fluorescence artefact?],204[fluorescence artefact?],58[fluorescence artefact?],0,0
COC(=O)c1ccc(CSc2nnc(NC(=O)c3cc4c(s3)CCCC4)s2)cc1,0,0,234.5,0,-,0
CC(C)Cn1c(=O)c(C(=O)Nc2ccccc2S(N)(=O)=O)c(O)c2ccccc21,-,-,-,-,0,0
COc1ccc(CN2CCn3ncc(C(=O)Nc4cc(C)cc(C)c4)c3C2=O)cc1,0,0,252.0[fluorescence artefact?],0,-,0
CC(C)CC(OC(=O)c1cccs1)C(=O)NCc1ccco1 (centres undefined),0,0,0,58,0,0
O=C(c1cnc2sccn2c1=O)N(Cc1ccccc1)c1ccccn1,0,0,0,0,0,0
O=c1[nH]c2ccccc2n1CCCSCCCn1c(=O)[nH]c2ccccc21,0,0,0,0,0,0
Nc1ccc(-c2nc3c(Cl)cc(N)cc3[nH]2)cc1,0,0,0,0,0,-
CN1C(=O)CSc2ccc(NC(=O)N3CCC(N4CCCCC4)CC3)cc21,0,58,0,51,0,0
Cc1cc(Cc2cc(C)c(N)cc2N)c(N)cc1N,102.1,-,-,-,-,-
CSCC[C@@H](C(=O)O)N1Cc2ccccc2C1=O,0,0,0,0,0,0
O=C(Nc1nc(=O)c2ccccc2s1)c1ccccc1,0,0,0,0,0,0
COc1ccc(C(CC(=O)O)NS(=O)(=O)c2ccc(C)cc2)cc1 (centres undefined),0,0,0,0,-,0
O=C(CN1C(=O)C2(OCCCO2)c2ccccc21)NCCc1ccccc1,0,0,0,0,0,0
COc1ccc(NC(=O)C2CCCN2S(=O)(=O)c2ccc(C)cc2)cc1 (centres undefined),0,0,0,0,-,0
CCOC(=O)c1cc2c(c(CSc3nc4ccccc4c(=O)n3Cc3ccco3)c1)OCOC2,0,0,337,0,0,0
CCOc1cccc(NC(=O)C2CCCN(S(=O)(=O)c3ccc(-n4cnnn4)cc3)C2)c1 (centres undefined),0,0,236.9[fluorescence artefact?],0,0,0
N#CCCN1CCn2c1nc1ccccc12,0,0,200,0,0,0
COc1nc(-c2ccc(Cl)cc2)ccc1-c1noc(-c2ccncc2)n1,0,65[fluorescence artefact?],369[fluorescence artefact?],0,0,0
CCc1nnc(NC(=O)c2cccc(S(=O)(=O)N3CCc4ccccc43)c2)s1,0,0,0,0,0,0
COc1ccc(CNC(=O)C2CC(c3cccc(OC)c3)=NO2)cc1 (centres undefined),0,0,0,73[fluorescence artefact?],0,0
CCSc1nc(C)c(CC)c(C)c1C(N)=O,0,0,0,0,0,0
Cc1nc2sc3c(c2c(=O)[nH]1)CCC3,0,0,0,0,0,0
CCc1nnc(NC(=O)c2ccc(-c3ccc(Cl)cc3)o2)s1,0,54[fluorescence artefact?],274[fluorescence artefact?],0,-,0
CCOC(=O)c1c(N)sc(C(O)(C(F)(F)F)C(F)(F)F)c1-c1ccc(OC)cc1OC,0,0,0,0,0,0
SMILES,Smad3 inh,ERa SRC1 inh,ERa coact pot,ERb coact inh,MMP-13 inhibitor,MT1-MMP txn act
O=C(CSc1nnnn1Cc1ccccc1)NCCc1ccccc1,0,0,0,0,0,0
Cc1ccc(CNc2oc(COc3ccccc3Cl)nc2C#N)cc1,0,0,0,0,0,0
COc1ccc(-c2cc3nnc(-c4ccccc4)nc3s2)cc1,0,63[fluorescence artefact?],0,66[fluorescence artefact?],-,-
COc1ccc(OC)c(C2CC(=O)NC(SC)=C2C#N)c1 (centres undefined),0,0,0,0,0,0
CCC(C)n1cnc2c(c1=O)c1nc3ccccc3nc1n2-c1ccc2c(c1)OCCO2 (centres undefined),0,0,246,0,0,0
CCOC(=O)c1csc(NC(=O)CSc2nnnn2-c2cccc(OC)c2)n1,0,0,0,0,-,0
O=C(Nc1cc(Cl)ccc1Cl)c1noc2c1CCCC2,-,-,-,-,0,-
O=C(CNS(=O)(=O)c1ccc(Br)cc1)N1CCN(c2ccc(F)cc2)CC1,0,0,0,0,-,0
CCCn1c(=O)c2ccccc2n2c(SCc3c(C(=O)OCC)oc4ccccc34)nnc12,-,-,-,-,0,0
Cc1cc(C)cc(NC(=O)C2CCCN(c3nc(C)cc(C)n3)C2)c1 (centres undefined),0,0,0,74.6[fluorescence artefact?],0,0
Cc1ccc(-c2nnn(CC(=O)NCC3CC3)n2)o1,0,0,0,0,-,0
COc1nc2ccc(C)cc2cc1-c1noc(-c2cccnc2)n1,0,0,241[fluorescence artefact?],0,0,0
O=C(Nc1ccc2nn(-c3ccccc3)nc2c1)c1ccc2c(c1)OCO2,0,51,0,0,0,0
CC1CC(C)CN(S(=O)(=O)c2ccc(C(=O)Nc3sccc3C(N)=O)cc2)C1 (centres undefined),0,0,253[fluorescence artefact?],0,-,-
COc1cccc(NC(=O)N2CCC(C(N)=O)(N3CCCCC3)CC2)c1,0,0,0,0,0,0
CCOc1ccc(C(C)(N)C(=O)O)cc1 (centres undefined),0,0,0,0,0,0
Cc1cnc(C(=O)Nc2ccccc2C(=O)N2CCOCC2)cn1,0,0,0,0,0,0
Cc1nc2cccc(C(=O)NCc3ccccc3)c2o1,0,64,0,0,0,0
CC1(C)C(=O)Nc2ccccc2N1C(=O)COc1ccc(S(=O)(=O)N2CCOCC2)cc1Cl,0,85[fluorescence artefact?],0,88[fluorescence artefact?],0,0
Cc1ccccc1-c1nnc(-c2ccccc2)o1,0,0,0,0,0,0
CCc1nc(SCC(=O)NCc2ccco2)c2c3c(sc2n1)CCCC3,0,0,0,0,0,0
N=c1c(-c2nc3ccccc3[nH]2)cc(C(=O)c2cccs2)nn1-c1ccc(Cl)cc1,0,89.7[fluorescence artefact?],0,52.5,-,0
COC(=O)c1cc(NC(=O)Cn2c(=O)cnc3ccccc32)cc(C(=O)OC)c1,0,55,0,0,0,0
CCCn1c(N)c(C(=O)CSc2nnc(Cc3ccccc3)o2)c(=O)n(C)c1=O,0,0,0,0,0,0
Cc1cc2cc(CNC(=O)c3cccs3)ccc2n1C,0,75[fluorescence artefact?],0,0,0,0
SMILES,Smad3 inh,ERa SRC1 inh,ERa coact pot,ERb coact inh,MMP-13 inhibitor,MT1-MMP txn act
O=C(Nc1cccc(NC(=O)c2ccc(-c3ccc(Br)cc3)o2)c1)c1ccco1,0,71.1[fluorescence artefact?],0,0,-,0
O=C(Nc1ccc(F)cc1)N(CCCN1CCOCC1)Cc1cc2cc3c(cc2[nH]c1=O)OCCO3,0,0,0,0,0,0
Cc1cc(=O)oc2cc(OCC(=O)Nc3nnc(CC(C)C)s3)ccc12,0,0,0,0,-,0
CCN(C#N)c1nc(N(C)C)nc(N(C)C)n1,0,0,0,0,0,0
COc1cc2c(cc1OC)C(c1cccc(OC)c1OC)CC(=O)N2 (centres undefined),0,0,0,0,0,0
Nc1nc(Nc2cccc3ccccc23)nc(C2CCCC2=O)n1 (centres undefined),0,0,261[fluorescence artefact?],0,0,0
Cc1ccc(-c2nnn(CC(=O)N(c3cccc(F)c3)C(C(=O)NC3CCCC3)c3ccco3)n2)o1 (centres undefined),0,0,0,0,0,0
O=C(Nc1ccccc1)Nc1nccs1,0,0,0,0,-,0
